# Assay outcomes: PubChem, several laboratories
# The full list was thinned out, with hits kept by preference.
# hDAT+cocaine: modulates human dopamine transporter uptake under cocaine; Q01959; LLC-PK1 hDAT cells, [14C]-dopamine uptake with cocaine IC80; actives deviate in either direction; B-score at 10 µM; 110,000 compounds, 1.3% hits; AID 449768;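 active = Z score or B-score, a plate-position-corrected score, falls beyond the plate's 99.7% confidence bounds, in either direction; inactive = both scores lie inside the 99.7% bounds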;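 also: scored against the spread of the other compound wells on the same plate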
# Target sequence (Q01959 whole entry, looked up): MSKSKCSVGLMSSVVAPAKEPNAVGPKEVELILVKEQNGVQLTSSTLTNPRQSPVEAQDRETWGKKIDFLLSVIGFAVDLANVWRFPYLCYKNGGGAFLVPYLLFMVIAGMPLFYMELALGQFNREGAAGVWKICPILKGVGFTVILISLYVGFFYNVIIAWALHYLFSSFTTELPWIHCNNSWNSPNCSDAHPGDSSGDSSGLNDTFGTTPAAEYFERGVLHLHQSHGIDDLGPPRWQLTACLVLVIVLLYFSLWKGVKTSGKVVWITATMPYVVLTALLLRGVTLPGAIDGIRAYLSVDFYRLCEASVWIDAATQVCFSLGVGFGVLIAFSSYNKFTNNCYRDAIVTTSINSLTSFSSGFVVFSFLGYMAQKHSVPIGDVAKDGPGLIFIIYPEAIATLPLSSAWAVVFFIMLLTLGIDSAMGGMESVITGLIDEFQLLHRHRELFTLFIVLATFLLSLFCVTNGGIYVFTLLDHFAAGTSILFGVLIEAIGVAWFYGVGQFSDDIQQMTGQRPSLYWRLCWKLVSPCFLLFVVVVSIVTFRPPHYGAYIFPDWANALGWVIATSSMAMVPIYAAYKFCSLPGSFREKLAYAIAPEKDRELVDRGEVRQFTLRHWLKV
# Candida biofilm: kills Candida albicans biofilms | C. albicans biofilm + clotrimazole, Alamar Blue | inhibition, % at 6 µM | 85,000 compounds, 0.14% hits | AID 834;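 active = inhibition above 20%; inactive = inhibition below 20%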;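 also: preformed 24 hr biofilms exposed to compound for 48 hr; 0% = biofilm without compound and 100% = blank killed by clotrimazole plus chlorhexidine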
# TNAP act DEA: activators of human TNAP at intermediate phosphate acceptor. 64,000 tested, under 10 active. activation factor at 20 µM. purified TNAP, CDP-star luminescence, 100 mM DEA, 30 min; stronger effect = higher value; scale: 0 levamisole-inhibited, 1 vehicle-only enzyme;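 active = activation factor of at least 2 at 20 µM, relative to controls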
# HePTP inh: blocks human HePTP tyrosine phosphatase | recombinant HePTP phosphatase activity, OD absorbance | inhibition, % at 20 µM | 110,000 compounds, 0.64% hits; in the data active = inhibition above about 50%;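 also: plate controls were vehicle for no effect and reference inhibitor for full effect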
# PLAP act: activates human placental alkaline phosphatase | P05187 | purified PLAP enzyme, luminescent substrate read-out; stronger effect = higher value | activation fold at 20 µM | 96,000 compounds, 1.2% hits; in the data active = activation fold above about 2
# D1 mod: allosterically modulates the human D1 dopamine receptor | AID 641 | HEK293 D1, CRE-luciferase, dopamine EC30 potentiation; actives deviate in either direction | P21728 | 58,000 compounds, 5.9% hits | B-score at 10 µM;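 active = luminescence count or its row- and column-corrected plate score outside the 99.7% band of the plate's sample wells, on either side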
# Active calls of the source: *; x = no result given.
SMILES,hDAT+cocaine,Candida biofilm,TNAP act DEA,HePTP inh,PLAP act,D1 mod
C=CCN1C(=O)/C(=C\c2ccc(-c3cccc(C(=O)O)c3)o2)C(=O)NC1=S,x,x,x,96*,x,x
Cc1occc1C(=O)NNC(=S)Nc1cccc([N+](=O)[O-])c1,0.73,x,x,x,2*,x
COc1cccc(/C=C(\C#N)c2nc3ccc(C)cc3[nH]2)c1O,x,x,x,-6,x,x
COc1ccc(/C=C/C(=O)NC(=S)NNC(=O)c2cccnc2)cc1OC,-1.2,x,x,x,2*,x
CCCc1nc(SCC(=O)N2CCC(Cc3ccccc3)CC2)c2c(=O)n(C)c(=O)n(C)c2n1,2.2,4,1,1,1.4,-0.5
CC(C)(C)c1ccc(S(=O)(=O)NNc2ccccc2)cc1,x,x,x,101*,x,x
CCN(CC)S(=O)(=O)c1ccc2oc(C(=O)NCCCN3CCOCC3)c(C)c2c1,-0.18,11,x,x,2*,x
O=C(O)c1cc(-c2ccc(/C=C/c3cc(C(F)(F)F)[nH]c(=O)n3)o2)ccc1Cl,x,x,x,65*,x,x
COc1ccc(CC(=O)Nc2ccc(Br)cc2)cc1OC,x,x,x,8,x,x
O=C(N/N=C/c1ccc(O)c(O)c1)c1cccc(F)c1,x,x,x,7,x,x
COc1ccc(N=Cc2c(O)n(-c3ccccc3)c(=O)[nH]c2=O)cc1Cl,x,x,x,7,x,x
Cc1cc(N2C(=O)NC(=O)/C(=C/c3cc4c(cc3[N+](=O)[O-])OCO4)C2=O)ccc1Br,x,x,x,-7,x,x
O=C(N/N=C/c1ccccn1)c1ccc(Br)o1,-0.88,x,x,x,2.4*,x
CC1(c2ccccc2)NC(=O)N(CC(=O)NC(=O)NC2CCCC2)C1=O (stereo not drawn),0.075,7,0.9,9,0.9,-0.98
CCCc1cc(=O)[nH]c(SCc2cc(C(=O)OC)c(C)o2)n1,1.5,3,0.9,-4,1.4,-0.049
Cc1ccc(Cc2ccc(C(=O)Nc3ccc([N+](=O)[O-])cc3)o2)cc1,x,x,x,-11,x,x
C/C(=N/NC(=O)c1c[nH]c2ccccc12)c1cccc(NC(=O)c2ccco2)c1,x,x,x,-7,x,x
COc1ccc(CCn2c(N)c(C#N)c3nc4ccccc4nc32)cc1OC,0.38,10,1,-1,0.9,-0.66
CN(C)CCCNC(=O)c1ccc([N+](=O)[O-])o1,x,x,x,-14,x,x
NC(=O)C1CCN(c2nc(C3CC3)nc3c2nnn3Cc2ccccc2Cl)CC1,-0.078,6,0.9,-1,1.6,x
CCCCOC(=O)c1ccc(NC(=S)NC(NC(=O)Cc2ccccc2)C(Cl)(Cl)Cl)cc1 (stereo not drawn),x,x,x,5,x,x
CN(C(=O)CSc1nc2ccccc2n1CCc1ccccc1)C1CCS(=O)(=O)C1 (stereo not drawn),1.4,6,0.9,4,2.3*,-0.66
COc1ccc(-c2cc(C(F)F)n3ncc(C(=O)N4CCCCC4)c3n2)cc1,2.6*,8,x,x,1.4,x
CCOC(=O)c1cccnc1SCC(=O)NCc1ccccc1,0.073,2,x,x,1,x
Cc1cc(C)cc(N2C(=O)NC(=O)/C(=C\c3ccc([N+](=O)[O-])o3)C2=O)c1,x,x,x,84*,x,x
SMILES,hDAT+cocaine,Candida biofilm,TNAP act DEA,HePTP inh,PLAP act,D1 mod
CCN(CC)S(=O)(=O)c1cccc(C(=O)Nc2nc3cc4c(cc3s2)OCCO4)c1,0.089,7,1,9,1.6,x
CCOC(=O)c1c(C)c(C(=O)N2CCc3ccccc3C2)c(C)n1CC,2.5*,11,0.9,3,1.4,1.2
Cc1ccc(-n2nnnc2SCC(=O)NNC(=O)c2ccco2)cc1C,0.016,x,x,x,2.3*,x
O=C(Cn1c(=O)c2c(ncn2C2CCCC2)n(Cc2ccccc2)c1=O)N1CCc2ccccc21,1,3,0.9,3,1.8,-4.8*
CC(C)CC(=O)Nc1sc2c(c1C#N)CC(C)(C)NC2(C)C,0.23,8,x,x,1.1,x
CCS(=O)(=O)N1CCN(S(=O)(=O)c2ccccc2)CC1,-9.6*,3,x,x,0.9,x
O=C(Nc1ccc2nc(-c3cccnc3)[nH]c2c1)C12CC3CC(CC(C3)C1)C2,0.89,5,x,x,x,x
O=C1/C(=C\c2cc([N+](=O)[O-])cc(Br)c2O)SC(=S)N1c1cccc(Cl)c1,x,x,x,101*,x,x
CC(C)N1CCC(=NNC(=O)COc2ccc(Cl)cc2Cl)CC1,x,x,x,-6,x,x
CC1(C)Cc2nc3oc4c(NCc5ccccc5)ncnc4c3cc2CO1,x,9,1,-1,1.1,0.2
CCn1c(SCC(=O)Nc2ccccc2OC)nnc1-c1cnccn1,-0.27,3,0.9,6,1,-0.21
